Results as given in PubChem BioAssay AID1159580 (chemical genetic matrix, 2015).
Where “and” joins values, the source holds several entries; their conditions need not be identical. Identical values can stand only once. In all, about 5,500 compounds went through this assay and about 2,000 (36%) were called active. Inconclusive results (about 18%) are left out. Cut-off read from the data, not from the text of the source: active = normalized growth mostly below about 0.91 (no sharp cut-off); inconclusive = no clear call, values can overlap the other calls; inactive = mostly above about 0.92. Some of the results follow.

Experiment: chemical genetic growth profiling, strain panel (AID 1159580);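 note: tested at 20 µM; growth read once vehicle control cultures reached saturation at 30 °C; 1 = growth at the plate median or of vehicle wells; lower values mean less growth of the strain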
Conditions: growth OD

Measured: normalized growth

CCCCC1(COC(=O)CCC(=O)O)C(=O)N(c2ccccc2)N(c2ccccc2)C1=O
inactive: S. cerevisiae deletion strains, locus YBR021W, strain FUR4, stronger effect = lower value 1 | S. cerevisiae deletion strains, locus YBR229C, strain ROT2, stronger effect = lower value 1 | S. cerevisiae deletion strains, locus YCL029C, strain bik1, stronger effect = lower value 1.02 | S. cerevisiae deletion strains, locus YDL035C, strain GPR1, stronger effect = lower value 1.01 | S. cerevisiae deletion strains, locus YDL074C, strain BRE1, stronger effect = lower value 0.993 | S. cerevisiae deletion strains, locus YDL101C, strain DUN1, stronger effect = lower value 1 | S. cerevisiae deletion strains, locus YDL134C, strain PPH21, stronger effect = lower value 1.01 | S. cerevisiae deletion strains, locus YDL185W, strain tfp1, stronger effect = lower value 1.01 | S. cerevisiae deletion strains, locus YDL192W, strain arf1, stronger effect = lower value 1.01 | S. cerevisiae deletion strains, locus YDR101C, strain arx1, stronger effect = lower value 1.01 | S. cerevisiae deletion strains, locus YDR150W, strain NUM1, stronger effect = lower value 0.992 | S. cerevisiae deletion strains, locus YDR162C, strain NBP2, stronger effect = lower value 0.995 | S. cerevisiae deletion strains, locus YDR318W, strain mcm21, stronger effect = lower value 1 | S. cerevisiae deletion strains, locus YDR388W, stronger effect = lower value 1.01 | S. cerevisiae deletion strains, locus YDR502C, strain sam2, stronger effect = lower value 1.01 | S. cerevisiae deletion strains, locus YEL061C, strain CIN8, stronger effect = lower value 1 | S. cerevisiae deletion strains, locus YER110C, stronger effect = lower value 1.02 | S. cerevisiae deletion strains, locus YER155C, strain BEM2, stronger effect = lower value 1 | S. cerevisiae deletion strains, locus YER167W, strain BCK2, stronger effect = lower value 1 | S. cerevisiae deletion strains, locus YGL078C, strain dbp3, stronger effect = lower value 0.996 | S. cerevisiae deletion strains, locus YGL086W, strain mad1, stronger effect = lower value 1 | S. cerevisiae deletion strains, locus YGL248W, strain PDE1, stronger effect = lower value 1.01 | S. cerevisiae deletion strains, locus YGR135W, strain pre9, stronger effect = lower value 1.02 | S. cerevisiae deletion strains, locus YGR252W, strain gcn5, stronger effect = lower value 1.06 | S. cerevisiae deletion strains, locus YHR030C, strain SLT2, stronger effect = lower value 1 and 1.05 | S. cerevisiae deletion strains, locus YHR079C, strain IRE1 (second series), stronger effect = lower value 1.01 | S. cerevisiae deletion strains, locus YHR079C, strain IRE1, stronger effect = lower value 1.04 | S. cerevisiae deletion strains, locus YHR094C, strain hxt1, stronger effect = lower value 1.01 | S. cerevisiae deletion strains, locus YHR129C, strain ARP1, stronger effect = lower value 1 | S. cerevisiae deletion strains, locus YHR200W, strain rpn10, stronger effect = lower value 1.01 | S. cerevisiae deletion strains, locus YIL066C, strain RNR3, stronger effect = lower value 1.01 | S. cerevisiae deletion strains, locus YIL073C, strain SPO22, stronger effect = lower value 1.09 | S. cerevisiae deletion strains, locus YIL125W, strain kgd1, stronger effect = lower value 0.991 | S. cerevisiae deletion strains, locus YIR030C, strain dcg1, stronger effect = lower value 1.01 | S. cerevisiae deletion strains, locus YJL095W, strain BCK1, stronger effect = lower value 1.01 and 1.05 | S. cerevisiae deletion strains, locus YJL134W, strain LCB3, stronger effect = lower value 0.996 | S. cerevisiae deletion strains, locus YJL168C, strain set2, stronger effect = lower value 1 | S. cerevisiae deletion strains, locus YJL187C, strain SWE1 (second series), stronger effect = lower value 1.01 | S. cerevisiae deletion strains, locus YJR043C, strain POL32, stronger effect = lower value 0.989 | S. cerevisiae deletion strains, locus YJR066W, strain TOR1, stronger effect = lower value 0.967 | S. cerevisiae deletion strains, locus YJR075W, strain HOC1, stronger effect = lower value 1.01 | S. cerevisiae deletion strains, locus YKL009W, strain mrt4, stronger effect = lower value 1.03 | S. cerevisiae deletion strains, locus YKL068W, stronger effect = lower value 1 | S. cerevisiae deletion strains, locus YKL085W, strain MDH1 (second series), stronger effect = lower value 0.972 | S. cerevisiae deletion strains, locus YKL085W, strain MDH1, stronger effect = lower value 0.972 | S. cerevisiae deletion strains, locus YKL190W, strain CNB1, stronger effect = lower value 0.993 | S. cerevisiae deletion strains, locus YKR001C, strain vps1, stronger effect = lower value 1.01 | S. cerevisiae deletion strains, locus YLR039C, strain RIC1, stronger effect = lower value 0.912 | S. cerevisiae deletion strains, locus YLR058C, strain SHM2, stronger effect = lower value 1 | S. cerevisiae deletion strains, locus YLR102C, strain apc9, stronger effect = lower value 1 | S. cerevisiae deletion strains, locus YLR113W, strain HOG1, stronger effect = lower value 0.952 | S. cerevisiae deletion strains, locus YLR262C, strain YPT6, stronger effect = lower value 0.913 | S. cerevisiae deletion strains, locus YLR268W, strain sec22, stronger effect = lower value 1.02 | S. cerevisiae deletion strains, locus YLR330W, strain CHS5, stronger effect = lower value 0.993 | S. cerevisiae deletion strains, locus YLR342W, strain FKS1 (second series), stronger effect = lower value 0.993 | S. cerevisiae deletion strains, locus YLR371W, strain rom2, stronger effect = lower value 1.01 | S. cerevisiae deletion strains, locus YLR418C, strain cdc73, stronger effect = lower value 1.03 | S. cerevisiae deletion strains, locus YML016C, strain PPZ1, stronger effect = lower value 1 | S. cerevisiae deletion strains, locus YML032C, strain rad52, stronger effect = lower value 1 | S. cerevisiae deletion strains, locus YML124C, strain tub3, stronger effect = lower value 1.01 | S. cerevisiae deletion strains, locus YMR078C, strain ctf18, stronger effect = lower value 1 | S. cerevisiae deletion strains, locus YMR223W, strain ubp8, stronger effect = lower value 1.01 | S. cerevisiae deletion strains, locus YMR263W, strain SAP30, stronger effect = lower value 0.998 | S. cerevisiae deletion strains, locus YMR307W, strain GAS1, stronger effect = lower value 1.05 | S. cerevisiae deletion strains, locus YNL067W, strain RPL9B, stronger effect = lower value 0.998 | S. cerevisiae deletion strains, locus YNL128W, strain TEP1, stronger effect = lower value 1.02 | S. cerevisiae deletion strains, locus YNL183C, strain NPR1, stronger effect = lower value 0.945 | S. cerevisiae deletion strains, locus YNL233W, strain BNI4, stronger effect = lower value 1 | S. cerevisiae deletion strains, locus YNL250W, strain rad50, stronger effect = lower value 1 | S. cerevisiae deletion strains, locus YNL271C, strain bni1, stronger effect = lower value 1.01 | S. cerevisiae deletion strains, locus YNL298W, strain CLA4, stronger effect = lower value 1.01 | S. cerevisiae deletion strains, locus YNL307C, strain MCK1, stronger effect = lower value 1.02 | S. cerevisiae deletion strains, locus YNL322C, strain KRE1, stronger effect = lower value 0.997 | S. cerevisiae deletion strains, locus YNR052C, strain pop2, stronger effect = lower value 1.01 | S. cerevisiae deletion strains, locus YOL006C, strain TOP1, stronger effect = lower value 0.991 | S. cerevisiae deletion strains, locus YOL012C, strain htz1 1.51 | S. cerevisiae deletion strains, locus YOL147C, strain pex11, stronger effect = lower value 1.01 | S. cerevisiae deletion strains, locus YOR061W, strain CKA2, stronger effect = lower value 1 | S. cerevisiae deletion strains, locus YOR069W, strain VPS5, stronger effect = lower value 1 | S. cerevisiae deletion strains, locus YOR136W, strain idh2, stronger effect = lower value 1.02 | S. cerevisiae deletion strains, locus YOR144C, strain elg1, stronger effect = lower value 1.01 | S. cerevisiae deletion strains, locus YOR184W, strain ser1, stronger effect = lower value 1.02 | S. cerevisiae deletion strains, locus YOR231W, strain MKK1, stronger effect = lower value 1.02 | S. cerevisiae deletion strains, locus YOR316C, strain cot1, stronger effect = lower value 1.02 | S. cerevisiae deletion strains, locus YPL055C, strain LGE1, stronger effect = lower value 0.989 | S. cerevisiae deletion strains, locus YPL256C, strain CLN2, stronger effect = lower value 1.02 | S. cerevisiae deletion strains, locus YPR119W, strain clb2, stronger effect = lower value 1.01 | S. cerevisiae deletion strains, locus YPR141C, strain kar3, stronger effect = lower value 1 | S. cerevisiae deletion strains, locus YPR163C, strain tif3, stronger effect = lower value 1.02 | S. cerevisiae deletion strains, locus YPR167C, strain met16, stronger effect = lower value 1.01 | S. cerevisiae deletion strains, strain wtn01, stronger effect = lower value 1.02 | S. cerevisiae strains, strain wild type, stronger effect = lower value 0.995
